Test results taken from PubChem BioAssay AID1159580 (chemical genetic matrix, 2015).
In all, about 5,500 compounds went through this assay and about 2,000 (36%) were called active. Not shown: some 18% with an inconclusive outcome. No stated cut-off is given here; in the data, active means normalized growth mostly below about 0.91 (no sharp cut-off); inconclusive means no clear call, values can overlap the other calls; inactive means mostly above about 0.92. The list shows a part of the results.

Assay: chemical genetic growth profiling, strain panel (AID 1159580);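 further: tested at 20 µM; growth read once vehicle control cultures reached saturation at 30 °C; 1 = growth at the plate median or of vehicle wells; lower values mean less growth of the strain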
Settings: growth OD

Measured: normalized growth

Oc1ccc(Cl)cc1
inactive: S. cerevisiae deletion strains, locus YJR075W, strain HOC1, hits give low values 0.993 | S. cerevisiae deletion strains, locus YKL009W, strain mrt4, hits give low values 0.972 | S. cerevisiae deletion strains, locus YKL068W, hits give low values 0.985 | S. cerevisiae deletion strains, locus YKL085W, strain MDH1 (second series), hits give low values 0.978 | S. cerevisiae deletion strains, locus YKL085W, strain MDH1, hits give low values 0.978 | S. cerevisiae deletion strains, locus YKL160W, strain elf1, hits give low values 1.03 | S. cerevisiae deletion strains, locus YKL190W, strain CNB1, hits give low values 0.993 | S. cerevisiae deletion strains, locus YKR001C, strain vps1, hits give low values 0.996 | S. cerevisiae deletion strains, locus YKR026C, strain gcn3, hits give low values 1.02 | S. cerevisiae deletion strains, locus YKR091W, strain srl3, hits give low values 1.01 | S. cerevisiae deletion strains, locus YLL001W, strain dnm1, hits give low values 1.02 | S. cerevisiae deletion strains, locus YLL026W, hits give low values 1.02 | S. cerevisiae deletion strains, locus YLL041C, strain sdh2, hits give low values 1.01 | S. cerevisiae deletion strains, locus YLR027C, strain aat2, hits give low values 0.999 | S. cerevisiae deletion strains, locus YLR039C, strain RIC1, hits give low values 0.983 | S. cerevisiae deletion strains, locus YLR058C, strain SHM2, hits give low values 0.989 | S. cerevisiae deletion strains, locus YLR102C, strain apc9, hits give low values 0.976 | S. cerevisiae deletion strains, locus YLR113W, strain HOG1, hits give low values 1 | S. cerevisiae deletion strains, locus YLR221C, strain rsa3, hits give low values 1.01 | S. cerevisiae deletion strains, locus YLR258W, strain gsy2, hits give low values 1 | S. cerevisiae deletion strains, locus YLR262C, strain YPT6 (second series), hits give low values 1.02 | S. cerevisiae deletion strains, locus YLR262C, strain YPT6, hits give low values 0.986 | S. cerevisiae deletion strains, locus YLR268W, strain sec22, hits give low values 0.93 | S. cerevisiae deletion strains, locus YLR320W, strain mms22, hits give low values 1.03 | S. cerevisiae deletion strains, locus YLR330W, strain CHS5, hits give low values 0.99 | S. cerevisiae deletion strains, locus YLR342W, strain FKS1 (second series), hits give low values 0.995 | S. cerevisiae deletion strains, locus YLR342W, strain FKS1, hits give low values 1.01 | S. cerevisiae deletion strains, locus YLR357W, strain rsc2, hits give low values 1.04 | S. cerevisiae deletion strains, locus YLR370C, strain arc18, hits give low values 1.01 | S. cerevisiae deletion strains, locus YLR371W, strain rom2, hits give low values 0.962 | S. cerevisiae deletion strains, locus YLR384C, strain iki3, hits give low values 1.01 | S. cerevisiae deletion strains, locus YLR418C, strain cdc73, hits give low values 0.986 | S. cerevisiae deletion strains, locus YML016C, strain PPZ1, hits give low values 0.99 | S. cerevisiae deletion strains, locus YML032C, strain rad52, hits give low values 0.963 | S. cerevisiae deletion strains, locus YML120C, strain ndi1, hits give low values 1.01 | S. cerevisiae deletion strains, locus YML124C, strain tub3, hits give low values 0.975 | S. cerevisiae deletion strains, locus YMR058W, strain fet3, hits give low values 1.01 | S. cerevisiae deletion strains, locus YMR078C, strain ctf18, hits give low values 0.968 | S. cerevisiae deletion strains, locus YMR125W, strain sto1, hits give low values 1.01 | S. cerevisiae deletion strains, locus YMR129W, hits give low values 1.01 | S. cerevisiae deletion strains, locus YMR205C, strain PFK2, hits give low values 1.03 | S. cerevisiae deletion strains, locus YMR223W, strain ubp8, hits give low values 1 | S. cerevisiae deletion strains, locus YMR231W, strain pep5, hits give low values 1.01 | S. cerevisiae deletion strains, locus YMR307W, strain GAS1, hits give low values 1 | S. cerevisiae deletion strains, locus YNL067W, strain RPL9B, hits give low values 0.996 | S. cerevisiae deletion strains, locus YNL071W, strain lat1, hits give low values 1.01 | S. cerevisiae deletion strains, locus YNL128W, strain TEP1, hits give low values 0.978 | S. cerevisiae deletion strains, locus YNL153C, strain GIM3, hits give low values 1 | S. cerevisiae deletion strains, locus YNL183C, strain NPR1, hits give low values 0.941 | S. cerevisiae deletion strains, locus YNL209W, strain ssb2, hits give low values 1 | S. cerevisiae deletion strains, locus YNL233W, strain BNI4, hits give low values 0.988 | S. cerevisiae deletion strains, locus YNL248C, strain rpa49, hits give low values 1 | S. cerevisiae deletion strains, locus YNL250W, strain rad50, hits give low values 0.97 | S. cerevisiae deletion strains, locus YNL271C, strain bni1, hits give low values 0.975 | S. cerevisiae deletion strains, locus YNL298W, strain CLA4, hits give low values 0.971 | S. cerevisiae deletion strains, locus YNL307C, strain MCK1, hits give low values 0.968 | S. cerevisiae deletion strains, locus YNL322C, strain KRE1 (second series), hits give low values 1.02 | S. cerevisiae deletion strains, locus YNL322C, strain KRE1, hits give low values 0.992 | S. cerevisiae deletion strains, locus YNR049C, strain mso1, hits give low values 1.01 | S. cerevisiae deletion strains, locus YNR052C, strain pop2, hits give low values 0.973 | S. cerevisiae deletion strains, locus YOL006C, strain TOP1, hits give low values 1.03 | S. cerevisiae deletion strains, locus YOL012C, strain htz1 0.904 | S. cerevisiae deletion strains, locus YOL147C, strain pex11, hits give low values 0.986 | S. cerevisiae deletion strains, locus YOR001W, strain rrp6, hits give low values 0.972 | S. cerevisiae deletion strains, locus YOR061W, strain CKA2, hits give low values 0.98 | S. cerevisiae deletion strains, locus YOR069W, strain VPS5, hits give low values 0.989 | S. cerevisiae deletion strains, locus YOR070C, strain gyp1, hits give low values 1 | S. cerevisiae deletion strains, locus YOR080W, strain dia2, hits give low values 1.01 | S. cerevisiae deletion strains, locus YOR083W, strain WHI5, hits give low values 1.02 | S. cerevisiae deletion strains, locus YOR106W, strain vam3, hits give low values 1.02 | S. cerevisiae deletion strains, locus YOR136W, strain idh2, hits give low values 0.98 | S. cerevisiae deletion strains, locus YOR144C, strain elg1, hits give low values 0.978 | S. cerevisiae deletion strains, locus YOR184W, strain ser1, hits give low values 0.961 | S. cerevisiae deletion strains, locus YOR231W, strain MKK1, hits give low values 0.979 | S. cerevisiae deletion strains, locus YOR265W, strain rbl2, hits give low values 1.02 | S. cerevisiae deletion strains, locus YOR270C, strain vph1, hits give low values 1.02 | S. cerevisiae deletion strains, locus YOR290C, strain snf2, hits give low values 0.999 | S. cerevisiae deletion strains, locus YOR316C, strain cot1, hits give low values 0.974 | S. cerevisiae deletion strains, locus YPL051W, strain arl3, hits give low values 1.01 | S. cerevisiae deletion strains, locus YPL078C, strain atp4, hits give low values 1.01 | S. cerevisiae deletion strains, locus YPL106C, strain sse1, hits give low values 1.04 | S. cerevisiae deletion strains, locus YPL240C, strain hsp82, hits give low values 1.01 | S. cerevisiae deletion strains, locus YPL241C, strain CIN2, hits give low values 0.997 | S. cerevisiae deletion strains, locus YPL256C, strain CLN2, hits give low values 0.978 | S. cerevisiae deletion strains, locus YPR119W, strain clb2, hits give low values 0.98 | S. cerevisiae deletion strains, locus YPR141C, strain kar3, hits give low values 0.976 | S. cerevisiae deletion strains, locus YPR163C, strain tif3, hits give low values 0.983 | S. cerevisiae deletion strains, locus YPR167C, strain met16, hits give low values 0.974 | S. cerevisiae deletion strains, strain wtn01, hits give low values 0.971 | S. cerevisiae strains, strain wild type, hits give low values 0.995
